The nature of test [1]: qHTS assay for small molecule disruptors of the mitochondrial membrane potential (AID 720635). Further: potency means the concentration at half of the fitted maximal effect. The method in brief:
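HepG2 cells (2,000/well) attached overnight at 37C, then took compound for 1 hr at 37C, 5% CO2. Mito-MPS dye was added for 30 min; fluorescence was read at 490/535 nm (monomers) and 540/590 nm (aggregates).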

A short description of test [2]: qHTS assay to test for compound auto fluorescence at 590 nm (red) in HepG2 cells (AID 720674). In a few lines:
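Rose Bengal sodium served as the red fluorophore standard. HepG2 monolayers (overnight attachment, MEM with 10% FBS) were exposed to test compounds for 1 hr at 37 C and read at Ex 540/Em 590 nm.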

Test [3] in a line: qHTS assay to test for compound auto fluorescence at 535 nm (green) in HEK293 cells (AID 720680).
Test [4] deals with Glucocorticoid receptor (Homo sapiens) (UniProt P04150). Kind of test: qHTS assay to identify small molecule agonists of the glucocorticoid receptor (GR) signaling pathway (AID 720691; active means well fitted activation curve with a large enough effect in the signal ratio in the repeat runs, not every such curve was filed as active; the % refers to the signal ratio). In a few lines:
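Steps: seed GR-bla HeLa cells, incubate 4 h at 37 C/5% CO2; pin-transfer DMSO-dissolved compounds; incubate 18 h at 37 C; add LiveBLAzer B/G FRET substrate; after 2 h at room temperature, measure fluorescence.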

Test [5] is described as follows: qHTS assay to identify small molecule antagonists of the glucocorticoid receptor (GR) signaling pathway - cell viability counter screen (AID 720693). Further: nearly all actives have a fitted effect of over 55% in size. Further: potency means the concentration at half of the fitted maximal effect.
Test [6] is described as follows: qHTS assay for identifying genotoxic compounds that show differential cytotoxicity against isogenic chicken DT40 cell lines with known DNA damage response pathways - Rev3 mutant cell line (AID 743014). Further: nearly all actives have a fitted effect of over 55% in size. Further: potency means the concentration at half of the fitted maximal effect.
Test [7] in a line: qHTS assay to identify small molecule antagonists of the thyroid receptor (TR) signaling pathway - cell viability counter screen (AID 743064). Further: nearly all actives have a fitted effect of over 50% in size. In a few lines:
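Counter screen for cytotoxicity: compound plus T3 (1 nM final) on GH3.TRE-Luc cells, 23.5 h at 37 °C, then fluorescence viability readout with CellTiter-Fluor.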

Test [8] is described as follows: qHTS assay to identify small molecule antagonists of the thyroid receptor (TR) signaling pathway (AID 743065). Further: nearly all actives have a fitted effect of over 55% in size. Further: potency means the concentration at half of the fitted maximal effect. The method in brief: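 GH3.TRE-Luc rat pituitary cells carrying two TR response elements driving luciferase were plated for 4 h, given compound plus 1 nM T3 (final), and incubated 23.5 h at 37 C. ONE-Glo luminescence measured reporter inhibition; CellTiter-Fluor fluorescence tracked cytotoxicity.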

In test [9] the test system is thyroid hormone receptor (rat, GH3 cells). Kind of test: qHTS assay to identify small molecule agonists of the thyroid receptor (TR) signaling pathway (AID 743066; calls by dose curve).
Test [10] is described as follows: qHTS assay to identify small molecule antagonists of the estrogen receptor alpha (ER-alpha) signaling pathway using the BG1 cell line - cell viability counter screen (AID 743081).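 Further: compound given together with 17beta-estradiol as the ER stimulus; series mostly up to about 70 µM; nearly all actives have a fitted effect of over 45% in size.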
A short description of test [11]: qHTS assay to identify small molecule that activate the aryl hydrocarbon receptor (AhR) signaling pathway - cell viability counter screen (AID 743086).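 Further: HepG2 liver cells carrying the AhR DRE luciferase reporter; series mostly up to about 70 µM; nearly all actives have a fitted effect of over 45% in size.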 The method in brief: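 HepG2-AhR-luc (HG2L7.5c1) cells, 4000/well, were preincubated 5 h at 37C, exposed to compound in qHTS format for 24 hr at 37C, then given CellTiter-Fluor for 30 min; viability was read as fluorescence in the reporter wells.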

Test [12] in a line: qHTS assay for small molecules that induce genotoxicity in human embryonic kidney cells expressing luciferase-tagged ATAD5 - cell viability (AID 651634; calls by dose curve; further: nearly all actives have a fitted effect of over 25% in size). In a few lines: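 Cells (HEK293T, luciferase-tagged ATAD5) are seeded at 2,000 per well, dosed with compound or DMSO vehicle, and incubated 15.5 hr at 37C and 5% CO2. CellTiter-Fluor is added for 30 min before fluorescence is measured.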

A short description of test [13]: qHTS assay to test for compound auto fluorescence at 590 nm (red) in HEK293 cell free culture (AID 720683). The method in brief:
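Tox21 10K library compounds were pinned into cell-free DMEM with 10% FBS and fluorescence was read at excitation 540 nm. Activity is expressed as Rose Bengal sodium equivalency.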

Test [14] addresses Glucocorticoid receptor (Homo sapiens) (UniProt P04150). Kind of test: qHTS assay to identify small molecule antagonists of the glucocorticoid receptor (GR) signaling pathway (AID 720692; active means well fitted inhibition curve with a large enough effect in the signal ratio in the repeat runs, not every such curve was filed as active; the % refers to the signal ratio). In a few lines: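 Antagonism was scored as loss of dexamethasone-driven (5 nM final) reporter signal in HeLa cells bearing a glucocorticoid response element–beta-lactamase construct, after 18 h compound exposure at 37 C and 2 h FRET substrate loading.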

The target in test [15] is Estrogen receptor (Homo sapiens) (UniProt P03372). Description: qHTS assay to identify small molecule agonists of the estrogen receptor alpha (ER-alpha) signaling pathway (AID 743075; calls by dose curve;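 further: HEK293 GripTite cells with ER-alpha and UAS-driven beta-lactamase reporter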).
Sequence of Estrogen receptor (Homo sapiens) (P03372 whole entry, looked up): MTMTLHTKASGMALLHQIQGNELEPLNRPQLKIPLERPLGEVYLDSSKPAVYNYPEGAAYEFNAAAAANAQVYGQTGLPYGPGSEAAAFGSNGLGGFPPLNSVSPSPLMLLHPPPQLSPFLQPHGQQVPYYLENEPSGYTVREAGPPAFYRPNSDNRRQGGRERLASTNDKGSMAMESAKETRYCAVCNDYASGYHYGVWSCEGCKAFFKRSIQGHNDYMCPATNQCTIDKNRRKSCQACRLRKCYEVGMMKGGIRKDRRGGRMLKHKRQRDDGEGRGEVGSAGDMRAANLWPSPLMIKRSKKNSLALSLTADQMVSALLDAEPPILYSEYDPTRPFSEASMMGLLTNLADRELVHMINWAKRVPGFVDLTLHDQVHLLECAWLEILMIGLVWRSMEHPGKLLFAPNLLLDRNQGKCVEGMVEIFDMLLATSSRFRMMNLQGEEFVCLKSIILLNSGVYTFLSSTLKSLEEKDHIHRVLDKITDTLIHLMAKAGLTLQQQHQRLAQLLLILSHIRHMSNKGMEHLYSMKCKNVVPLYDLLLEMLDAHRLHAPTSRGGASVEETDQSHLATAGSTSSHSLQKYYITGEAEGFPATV
For test [16] the target is unchanged. Description: qHTS assay to identify small molecule agonists of the estrogen receptor alpha (ER-alpha) signaling pathway using the BG1 cell line (AID 743079). Further: nearly all actives have a fitted effect of over 20% in size. Further: potency means the concentration at half of the fitted maximal effect.
Test [17] can be described thus: qHTS assay to identify small molecule antagonists of the estrogen receptor alpha (ER-alpha) signaling pathway using the BG1 cell line (AID 743080; calls by dose curve;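 further: BG1 cells stimulated with 17beta-estradiol alongside compound; series mostly up to about 70 µM; nearly all actives have a fitted effect of over 25% in size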). The method in brief: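 Readout is ONE-Glo luminescence, taken 30 min at room temperature after reagent addition, preceded by a CellTiter-Fluor viability read; BG1-Luc-4E2 cells had received compound and 17beta-estradiol for 21.5 h at 37 C.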

Test [18] deals with Peroxisome proliferator-activated receptor gamma (Homo sapiens) (UniProt P37231). Kind of test: qHTS assay to identify small molecule agonists of the peroxisome proliferator-activated receptor gamma (PPARg) signaling pathway (AID 743094; active means well fitted activation curve with a large enough effect in the signal ratio in the repeat runs, not every such curve was filed as active; the % refers to the signal ratio). The method in brief:
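Cells from the PPARg UAS-bla HEK293H line are plated and incubated 5 h at 37C. Compounds in DMSO are pinned in and left 17 h at 37C. LiveBLAzer B/G substrate is then added for 1 h at room temperature before fluorescence is measured.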

Test [19] is described as follows: qHTS assay for small molecule agonists of the p53 signaling pathway (AID 651631; calls by dose curve; further: nearly all actives have a fitted effect of over 15% in size). The method in brief: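 Stably transfected HCT-116 cells (beta-lactamase behind p53 response elements) get compounds after a 5 h settling period; 16 h later at 37 °C, FRET substrate is loaded and fluorescence read after 2 h.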

Unmarked numbers belong to inactive results. Inconclusive results are not listed. Calls of active or inactive are those of the source. Unless noted, the call rests on the fitted dose curve; in most records, active means well fitted curve in the direction sought with a large enough effect in the repeat runs; inconclusive means weak or mixed curves; inactive means no such curve, though single readings can be large; an effect the other way counts as inactive or inconclusive.

Sequence of Glucocorticoid receptor (Homo sapiens) (P04150 whole entry, looked up): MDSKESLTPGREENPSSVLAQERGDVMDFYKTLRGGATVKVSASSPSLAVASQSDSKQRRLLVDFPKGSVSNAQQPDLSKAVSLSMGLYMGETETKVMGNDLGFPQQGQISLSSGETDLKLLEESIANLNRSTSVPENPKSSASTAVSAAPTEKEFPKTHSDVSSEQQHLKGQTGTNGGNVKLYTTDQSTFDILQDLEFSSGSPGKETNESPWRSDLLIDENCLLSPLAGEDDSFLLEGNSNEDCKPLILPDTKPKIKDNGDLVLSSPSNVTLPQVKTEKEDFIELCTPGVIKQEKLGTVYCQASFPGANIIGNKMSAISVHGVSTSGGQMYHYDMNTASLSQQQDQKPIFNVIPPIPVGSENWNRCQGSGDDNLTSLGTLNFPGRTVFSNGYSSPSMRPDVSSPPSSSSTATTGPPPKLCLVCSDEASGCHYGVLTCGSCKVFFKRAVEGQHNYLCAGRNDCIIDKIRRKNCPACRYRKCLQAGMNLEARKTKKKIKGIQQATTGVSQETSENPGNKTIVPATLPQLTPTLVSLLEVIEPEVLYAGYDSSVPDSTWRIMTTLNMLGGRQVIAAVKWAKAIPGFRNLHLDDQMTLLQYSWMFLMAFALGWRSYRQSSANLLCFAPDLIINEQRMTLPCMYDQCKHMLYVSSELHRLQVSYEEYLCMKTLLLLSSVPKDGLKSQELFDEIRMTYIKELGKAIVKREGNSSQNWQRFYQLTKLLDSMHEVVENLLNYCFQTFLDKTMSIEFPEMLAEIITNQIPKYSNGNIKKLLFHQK
Sequence of Peroxisome proliferator-activated receptor gamma (Homo sapiens) (P37231 whole entry, looked up): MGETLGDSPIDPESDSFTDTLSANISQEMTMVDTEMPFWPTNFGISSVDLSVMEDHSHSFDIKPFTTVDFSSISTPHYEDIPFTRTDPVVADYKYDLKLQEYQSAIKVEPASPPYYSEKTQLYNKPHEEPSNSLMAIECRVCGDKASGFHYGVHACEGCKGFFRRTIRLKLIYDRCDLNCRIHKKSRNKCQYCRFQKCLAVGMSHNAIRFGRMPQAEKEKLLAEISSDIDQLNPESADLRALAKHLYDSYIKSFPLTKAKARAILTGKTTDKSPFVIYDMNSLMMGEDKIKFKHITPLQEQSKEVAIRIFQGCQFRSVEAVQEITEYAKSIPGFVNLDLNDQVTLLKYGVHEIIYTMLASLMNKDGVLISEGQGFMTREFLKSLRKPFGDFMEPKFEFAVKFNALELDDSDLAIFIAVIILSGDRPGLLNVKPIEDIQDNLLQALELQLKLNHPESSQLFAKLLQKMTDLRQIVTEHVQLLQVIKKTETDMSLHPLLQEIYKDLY

Regarding `CC(=O)O[C@H]1C[C@H](O[C@H]2[C@@H](O)C[C@H](O[C@H]3[C@@H](O)C[C@H](O[C@H]4CC[C@@]5(C)[C@H](CC[C@@H]6[C@@H]5C[C@@H](O)[C@]5(C)[C@@H](C7=CC(=O)OC7)CC[C@]65O)C4)O[C@@H]3C)O[C@@H]2C)O[C@H](C)[C@H]1O[C@@H]1O[C@H](CO)[C@@H](O)[C@H](O)[C@H]1O`, the Potency in [1] was 750 nM (active); in test [5] it was 674 nM (active); in [6], 750 nM (active). In [2], the molecule was called inactive. Moreover, the Potency entry in test [3], in test [4], in [7], in test [8], in test [9] and in test [10] was “inactive” throughout. Moreover, the Potency result in [11] was “inactive”.

With `CC(C)C[C@H](CN)CC(=O)O`, the Potency result in test [12], in [1], in test [4], in test [14], in test [5] and in test [6] was “inactive” each time. For the same molecule, the Potency result in test [7], in [15], in test [17], in test [10] and in [18] was “inactive” in each case. Moreover, the call in test [2] and in test [13] was inactive. The Potency in [16] is 13300 nM (active).

As for `CCC1(c2ccccc2)C(=O)NC(=O)N(C)C1=O` (stereo unspecified), the Potency entry in [19], in test [12], in test [4], in [14], in [5] and in test [6] was “inactive” in each case. Further, the Potency result in test [7], in test [8], in test [9], in [10], in [11] and in test [18] was “inactive” throughout. The molecule was classed as inactive in test [2] and in test [13].

As to `OC(c1ccccc1)(c1ccccc1)C1CN2CCC1CC2` (stereo unspecified), the Potency result in test [12], in test [3], in test [4], in test [14], in test [5] and in test [9] was “inactive” in each case. In addition, the Potency entry in test [15], in [16], in test [17], in test [10], in [11] and in test [18] was “inactive” in each case. Moreover, the outcome in test [2] was inactive. Besides, the Potency in test [8] is 29800 nM (active).

With `C#CCN1CC(=O)N(COC(=O)C2C(C=C(C)C)C2(C)C)C1=O` (stereo unspecified), the Potency entry in test [19], in test [3], in test [4], in test [14], in test [5] and in test [6] was “inactive” in each case. Besides, the Potency result in test [7], in test [8], in test [9], in test [15], in [16] and in [17] was “inactive” throughout. Moreover, the Potency entry in test [10], in test [11] and in test [18] was “inactive” each time. Also, the molecule was called inactive in [2] and in test [13].

For the molecule `CNC1(c2ccccc2Cl)CCCCC1=O` (stereo unspecified), the Potency result in test [19], in test [12], in test [4], in test [14], in [5] and in test [6] was “inactive” in each case. In addition, the Potency entry in test [7], in test [8], in test [9], in test [15], in [16] and in [17] was “inactive” throughout. The Potency result in test [10], in test [11] and in test [18] was “inactive” in each case. In test [2], the molecule was classed as inactive.

(Values after PubChem BioAssay (Tox21).)
